In PubChem BioAssay (EPA / NIEHS):
Activity calls are given as the source filed them. Rule for the calls: active = hit-call score of the fitted dose curve at least 0.9, where 1 is the maximum; inactive = score below 0.9.

How the values were obtained:
[1] = read-out: CFLAR gene, CFLAR (gene 8837); assay: LTEA_HepaRG_CFLAR: Life Technologies and Expression Analysis (LTEA) Assay for CFLAR gene using HepaRG (AID 2283455); conditions: mRNA level, 48 h; actives raise or lower the signal
Summary of the method: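 Transcript level by qRT-PCR (normalized to ACTB, GAPDH and POLR2A) after 48 h chemical exposure of HepaRG cells, top concentration 100 uM with half-log steps, 0.5% DMSO vehicle, duplicates; fitted bidirectionally against DMSO baseline.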

[2] = read-out: Forkhead box O1 (FOXO1), FOXO1 (gene 2308); assay: LTEA_HepaRG_FOXO1: Life Technologies and Expression Analysis (LTEA) Assay for Forkhead box O1 (FOXO1) using HepaRG (AID 2283456); conditions: mRNA level, 48 h; actives raise or lower the signal
Summary of the method: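 FOXO1 transcript quantified by qRT-PCR after 48 h chemical exposure (top 100 uM, half-log steps, 0.5% DMSO) of HepaRG cells, housekeeping-normalized (ACTB/GAPDH/POLR2A). Changes fitted in both directions relative to vehicle.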

[3] = read-out: growth arrest and DNA damage 45 (GADD45A), GADD45A (gene 1647); assay: LTEA_HepaRG_GADD45A: Life Technologies and Expression Analysis (LTEA) Assay for growth arrest and DNA damage 45 (GADD45A) using HepaRG (AID 2283458); conditions: mRNA level, 48 h; actives raise or lower the signal
Summary of the method: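 Transcript induction or loss, quantified by TaqMan qRT-PCR against three housekeeping genes, is the read-out. HepaRG cells received chemicals for 48 h across eight half-log concentrations from 100 uM in 0.5% DMSO; gain and loss fitted relative to DMSO.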

[4] = read-out: Forkhead box O3 (FOXO3), FOXO3 (gene 2309); assay: LTEA_HepaRG_FOXO3: Life Technologies and Expression Analysis (LTEA) Assay for Forkhead box O3 (FOXO3) using HepaRG (AID 2283459); conditions: mRNA level, 48 h; actives raise or lower the signal
Summary of the method: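 FOXO3 transcript measured by qRT-PCR (normalized to ACTB, GAPDH, POLR2A) after 48 h exposure of HepaRG cells in serum-free induction medium. Duplicates, eight half-log concentrations up to 100 uM, 0.5% DMSO; gain or loss fitted against DMSO.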

[5] = read-out: ABC Transporter (ABCB1), ABCB1 (gene 5243); assay: LTEA_HepaRG_ABCB1: Life Technologies and Expression Analysis (LTEA) Assay for ABC Transporter (ABCB1) using HepaRG (AID 2283460); conditions: mRNA level, 48 h; actives raise or lower the signal
Summary of the method: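 ABCB1 transcript level measured by TaqMan qRT-PCR against three housekeeping genes after 48 h chemical exposure of differentiated HepaRG cells. Top concentration 100 uM, half-log steps, eight points, 0.5% DMSO vehicle; bidirectional fit relative to DMSO.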

[6] = read-out: growth arrest and DNA damage 45 (GADD45B), GADD45B (gene 4616); assay: LTEA_HepaRG_GADD45B: Life Technologies and Expression Analysis (LTEA) Assay for growth arrest and DNA damage 45 (GADD45B) using HepaRG (AID 2283461); conditions: mRNA level, 48 h; actives raise or lower the signal
Summary of the method: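 Transcript level quantified by Fluidigm TaqMan qRT-PCR with three housekeeping genes for normalization, analyzed for up- or down-regulation against 0.5% DMSO. HepaRG cultures dosed 48 h at eight half-log concentrations up to 100 uM, duplicates.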

[7] = read-out: ABC Transporter (ABCC3), ABCC3 (gene 8714); assay: LTEA_HepaRG_ABCC3: Life Technologies and Expression Analysis (LTEA) Assay for ABC Transporter (ABCC3) using HepaRG (AID 2283462); conditions: mRNA level, 48 h; actives raise or lower the signal
Summary of the method: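 Transcript level by TaqMan qRT-PCR, normalised to three housekeeping genes, fitted in both directions relative to vehicle. Chemicals tested in duplicate at eight half-log concentrations up to 100 uM for 48 h on HepaRG cells (0.5% DMSO).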

[8] = read-out: ABC Transporter (ABCB11), ABCB11 (gene 8647); assay: LTEA_HepaRG_ABCB11: Life Technologies and Expression Analysis (LTEA) Assay for ABC Transporter (ABCB11) using HepaRG (AID 2283463); conditions: mRNA level, 48 h; actives raise or lower the signal
Summary of the method: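 ABCB11 transcript levels quantified by TaqMan qRT-PCR against three housekeeping genes after 48 h chemical exposure of HepaRG cultures. Concentrations up to 100 uM in half-log steps, 0.5% DMSO vehicle; both induction and suppression scored.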

[9] = read-out: ABC Transporter (ABCC2), ABCC2 (gene 1244); assay: LTEA_HepaRG_ABCC2: Life Technologies and Expression Analysis (LTEA) Assay for ABC Transporter (ABCC2) using HepaRG (AID 2283464); conditions: mRNA level, 48 h; actives raise or lower the signal
Summary of the method: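 Endpoint is ABCC2 transcript level from qRT-PCR, normalized to three housekeeping genes and fitted bidirectionally relative to DMSO. Human HepaRG cells received test chemical for 48 h at up to 100 uM (8 points, half-log steps, 0.5% DMSO), duplicate wells.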

[10] = read-out: Broad substrate specificity ATP-binding cassette transporter ABCG2 (Homo sapiens) (UniProt Q9UNQ0); assay: LTEA_HepaRG_ABCG2: Life Technologies and Expression Analysis (LTEA) Assay for ABC Transporter (ABCG2) using HepaRG (AID 2283465); conditions: mRNA level, 48 h; actives raise or lower the signal
Summary of the method: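 ABCG2 transcript was quantified by TaqMan qRT-PCR against three housekeeping genes in HepaRG cells. Cells were treated in duplicate for 48 h across an 8-point half-log series up to 100 uM, with 0.5% DMSO vehicle. Gain or loss versus DMSO was fit.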

[11] = read-out: ATP-citrate lyase (ACLY), ACLY (gene 47); assay: LTEA_HepaRG_ACLY: Life Technologies and Expression Analysis (LTEA) Assay for ATP-citrate lyase (ACLY) using HepaRG (AID 2283466); conditions: mRNA level, 48 h; actives raise or lower the signal
Summary of the method: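 ACLY mRNA quantified by qRT-PCR on Fluidigm arrays against three housekeeping genes, after 48 h chemical treatment of HepaRG cells (top concentration 100 uM, half-log steps, 0.5% DMSO vehicle). Up- or down-regulation fitted relative to DMSO.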

[12] = read-out: Peroxisomal acyl-coenzyme A oxidase 1 (ACOX1) gene, ACOX1 (gene 51); assay: LTEA_HepaRG_ACOX1: Life Technologies and Expression Analysis (LTEA) Assay for Peroxisomal acyl-coenzyme A oxidase 1 (ACOX1) gene using HepaRG (AID 2283467); conditions: mRNA level, 48 h; actives raise or lower the signal
Summary of the method: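 ACOX1 transcript levels were quantified by TaqMan qRT-PCR against three housekeeping genes after 48 h chemical exposure of differentiated human HepaRG cells. Exposure used eight half-log steps topping at 100 uM, 0.5% DMSO vehicle, in duplicate. Bidirectional curve fits were made relative to DMSO.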

[13] = read-out: Alkaline Phosphatase, Placental (ALPP) gene, ALPP (gene 250); assay: LTEA_HepaRG_ALPP: Life Technologies and Expression Analysis (LTEA) Assay for Alkaline Phosphatase, Placental (ALPP) gene using HepaRG (AID 2283468); conditions: mRNA level, 48 h; actives raise or lower the signal;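 for AC50: differentiated human HepaRG liver cells in serum-free induction medium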
Summary of the method: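 ALPP transcript level, measured by qRT-PCR and normalized to three housekeeping genes (ACTB, GAPDH, POLR2A), after 48 h dosing of differentiated HepaRG in serum-free induction medium. Top concentration 100 uM with half-log dilutions (8 points, 0.5% DMSO, duplicates); bidirectional fitting relative to DMSO.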

[14] = read-out: Bcl-2 (BAD) gene, BAD (gene 572); assay: LTEA_HepaRG_BAD: Life Technologies and Expression Analysis (LTEA) Assay for Bcl-2 (BAD) gene using HepaRG (AID 2283469); conditions: mRNA level, 48 h; actives raise or lower the signal
Summary of the method: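 Read-out: qRT-PCR of BAD mRNA, normalized to three housekeeping genes. Human HepaRG cultures got 48 h chemical exposure in 0.5% DMSO, duplicate eight-point half-log series topping at 100 uM. Gain or loss of signal fitted versus DMSO vehicle.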

[15] = read-out: Bcl-2 (BAX) gene, BAX (gene 581); assay: LTEA_HepaRG_BAX: Life Technologies and Expression Analysis (LTEA) Assay for Bcl-2 (BAX) gene using HepaRG (AID 2283470); conditions: mRNA level, 48 h; actives raise or lower the signal
Summary of the method: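 Cells were thawed, plated for 48 h, moved to serum-free induction medium and dosed for 48 h (highest concentration 100 uM, half-log steps, 0.5% DMSO). Total RNA was then analysed for BAX expression by qRT-PCR.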

[16] = read-out: adenosine kinase (ADK) gene, ADK (gene 132); assay: LTEA_HepaRG_ADK: Life Technologies and Expression Analysis (LTEA) Assay for adenosine kinase (ADK) gene using HepaRG (AID 2283471); conditions: mRNA level, 48 h; actives raise or lower the signal
Summary of the method: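 HepaRG (human liver), 48 h chemical exposure, 8-pt half-log series, top 100 uM, 0.5% DMSO vehicle. Readout: ADK mRNA by qRT-PCR vs housekeeping genes; bidirectional curve fit relative to DMSO baseline.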

[17] = read-out: Alpha-fetoprotein (AFP) gene, AFP (gene 174); assay: LTEA_HepaRG_AFP: Life Technologies and Expression Analysis (LTEA) Assay for Alpha-fetoprotein (AFP) gene using HepaRG (AID 2283472); conditions: mRNA level, 48 h; actives raise or lower the signal
Summary of the method: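 Chemicals were tested on differentiated HepaRG cells for 48 hours at eight concentrations up to 100 uM, with 0.5% DMSO as vehicle. AFP expression was then quantified by qRT-PCR and analyzed for gain or loss relative to DMSO.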

BCL2L11 (gene 10018) = assay: LTEA_HepaRG_BCL2L11: Life Technologies and Expression Analysis (LTEA) Assay for Bcl-2 (BCL2L11) gene using HepaRG (AID 2283473); conditions: mRNA level, 48 h; actives raise or lower the signal
Summary of the method: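 BCL2L11 transcript levels are measured by Fluidigm qRT-PCR, normalized to three housekeeping genes. HepaRG cultures were plated 48 h, then treated 48 h with test chemical (top 100 uM, half-log, 0.5% DMSO vehicle); curves were fitted bidirectionally against DMSO.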

[18] = read-out: Cytochrome P450 (CYP1A1), CYP1A1 (gene 1543); assay: LTEA_HepaRG_CYP1A1: Life Technologies and Expression Analysis (LTEA) Assay for Cytochrome P450 (CYP1A1) using HepaRG (AID 2283454); conditions: mRNA level, 48 h; actives raise or lower the signal
Summary of the method: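 CYP1A1 transcript levels measured by Fluidigm qRT-PCR against three housekeeping genes, 48 h after chemical dosing of human HepaRG cells (highest concentration 100 uM, half-log steps, 0.5% DMSO vehicle). Gain or loss of signal fitted relative to DMSO.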

[19] = CEETOX_H295R_TESTO: CeeTox H295R High-throughput Steroidogenesis Assay for Testosterone (TESTO) (AID 2283457); conditions: actives raise or lower the signal
Summary of the method: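 Testosterone secreted into the medium over 48 h by H295R cells (maximum passage 10) was quantified by LC-MS/MS after MTBE extraction. Fitted in both directions against DMSO, with concentrations diluted until MTT viability was ≥70%.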

Measured: AC50

Sequence of Broad substrate specificity ATP-binding cassette transporter ABCG2 (Homo sapiens) (Q9UNQ0 whole entry, looked up): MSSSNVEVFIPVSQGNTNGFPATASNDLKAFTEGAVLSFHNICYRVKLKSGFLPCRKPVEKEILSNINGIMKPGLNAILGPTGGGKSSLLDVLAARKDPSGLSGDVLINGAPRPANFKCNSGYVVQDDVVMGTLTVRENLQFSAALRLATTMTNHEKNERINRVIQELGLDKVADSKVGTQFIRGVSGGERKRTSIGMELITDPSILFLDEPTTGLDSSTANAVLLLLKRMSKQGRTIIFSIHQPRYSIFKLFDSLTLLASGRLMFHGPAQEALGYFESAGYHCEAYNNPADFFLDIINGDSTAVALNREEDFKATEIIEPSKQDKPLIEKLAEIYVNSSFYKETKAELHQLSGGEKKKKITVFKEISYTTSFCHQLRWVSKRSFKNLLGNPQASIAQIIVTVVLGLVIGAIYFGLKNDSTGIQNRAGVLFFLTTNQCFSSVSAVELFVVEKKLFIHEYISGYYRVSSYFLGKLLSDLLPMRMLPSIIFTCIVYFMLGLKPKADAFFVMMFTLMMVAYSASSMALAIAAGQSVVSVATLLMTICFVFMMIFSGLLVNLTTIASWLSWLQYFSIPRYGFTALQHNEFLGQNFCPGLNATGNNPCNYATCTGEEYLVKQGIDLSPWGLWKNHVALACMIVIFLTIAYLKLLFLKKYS

CCN(CC)N=O
not listed: [18] | [19]
inactive: all other assays above

c1ccc(NNc2ccccc2)cc1
active: [18] 31.6 µM | [6] 50 µM
not listed: [13] | [19]
inactive: all other assays above

N#CC(Br)Br
not listed: [13] | [19]
inactive: all other assays above

CO[C@@H]1[C@H](OC(=O)NC(=O)CCl)CC[C@]2(CO2)[C@H]1[C@@]1(C)O[C@@H]1CC=C(C)C
active: [18] 16 µM | [8] 0.286 µM
not listed: [13] | [15] | [19]
inactive: all other assays above

Nc1ccc([N+](=O)[O-])cc1
not listed: [18] | [19]
inactive: all other assays above

Oc1ccccc1Cl
not listed: [18] | [19]
inactive: all other assays above

O=C1CCCO1
active: [3] 50 µM | [5] 9.92 µM | [16] 50 µM
not listed: [13] | [19]
inactive: all other assays above

CN(C)c1ccccc1
not listed: [18] | [19]
inactive: all other assays above

CCC(C)c1ccc(O)cc1 (stereo not given)
not listed: [13] | [19]
inactive: all other assays above

CC(C)N(Cc1ccccc1)C(=O)C(C)(C)C
active: [18] 50 µM | [9] 50 µM
not listed: [1]
inactive: all other assays above

CC(C)(OOC(C)(C)c1ccccc1)c1ccccc1
active: [18] 50 µM | [6] 50 µM | [9] 50 µM
not listed: [13] | [19]
inactive: all other assays above

CC(C)(C)C(O)(CCc1ccc(Cl)cc1)Cn1cncn1 (stereo not given)
active: [5] 3.45 µM | [11] 6.24 µM | [13] 80.3 µM | [17] 62.2 µM
not listed: [15] | [18] | [19]
inactive: all other assays above

COP(=S)(OC)SCN1C(=O)c2ccccc2C1=O
not listed: [15] | [18] | [19]
inactive: all other assays above

CCCCCCCCCCCCCN1CC(C)OC(C)C1 (stereo not given)
not listed: [18] | [19]
inactive: all other assays above
